Test results as given in PubChem BioAssay AID720518 (National Center for Advancing Translational Sciences (NCATS), 2013).
Inconclusive results are not listed. Where a call stands in place of a potency, no number is given. Activity calls are given as the source filed them. The call rests on the fitted dose curve.

Test: qHTS for Inhibitors of Cell Surface uPA Generation: Wild-type Protective Antigen (WT-PrAg) Counterscreen for Cherry-picked Compounds
Conditions: cells, WT protective antigen toxicity counterscreen; series mostly up to 115 µM
Potency means the concentration at half of the fitted maximal effect.

SMILES	Potency
Cc1cccc(NC(=O)C2CCCN(S(=O)(=O)c3cccc4cccnc34)C2)c1 (stereo not given)	inactive
C[N+](C)(C)CCOC(=O)CBr	inactive
Cc1ccccc1C(=O)Nc1ccccc1N1CCCCC1	inactive
COc1ccccc1C(=O)NCc1ccccc1	inactive
O=C(Nc1cccc(C2=NCCN2)c1)Nc1cccc(C2=NCCN2)c1	inactive
CC(C)(C)n1ncc2c(=O)n(Cc3ccc(Cl)cc3)cnc21	inactive
CCOCCOc1cc(NCc2ccccc2)c2ncn(C(C)C)c2c1	inactive
Cc1cc(C)nc(N2N=C(C(F)(F)F)CC2=O)n1	inactive
O=C(c1cc(COc2ccc(F)cc2Cl)on1)N1CCCCCC1	inactive
CC1(c2cccc([N+](=O)[O-])c2)CC(C)(C)N(C(=O)c2ccccc2)c2ccccc21 (stereo not given)	inactive
CCOc1ccc(C(=O)NCCO)cc1	inactive
O=C(C[C@@H]1C/C=C\C[C@H](Cc2ccc(F)cc2)C(=O)OC[C@H]2CCCN2C1=O)N[C@H](CO)Cc1ccccc1	inactive
COC(=O)c1ccc(CN2CCCC(CNC(=O)Cc3ccc(OC)cc3)C2)cc1 (stereo not given)	inactive
CC1CCCCN1C(=O)CSc1nc2ncccc2[nH]1 (stereo not given)	inactive
Cn1c(=O)c2c(ncn2CCO)n(C)c1=O	inactive
NS(=O)(=O)c1ccc(CCNC(=O)c2ccc(Cl)s2)cc1	inactive
O=C(C1CCCCN1S(=O)(=O)c1ccc(F)cc1)N1CCN(c2ccccc2F)CC1 (stereo not given)	inactive
CC1CCN(C2=C(NS(=O)(=O)c3ccc(Br)cc3)C(=O)c3ccccc3C2=O)CC1	inactive
CCN(CC)CC(=O)Nc1sc2c(c1C(=O)c1ccccc1OC)CCC2	9.27 µM (active)
CNC(=S)N1C2CCCC1CC(NC(=O)c1ccc(F)cc1)C2 (stereo not given)	inactive

SMILES	Potency
O=C(CCS(=O)(=O)c1ccc2c(c1)NC(=O)CS2)NCCc1ccc(Cl)cc1	inactive
COc1ccc(CNCCC2(C(C)C)CCOC(C)(C)C2)cc1 (stereo not given)	inactive
CCOC(=O)C1(CCOc2ccccc2)CCN(Cc2ccc(O)c(OC)c2)CC1	inactive
Cc1c(NC(=S)Nc2ccc(Cl)cc2)c(=O)n(-c2ccccc2)n1C	inactive
Cc1ccc(NC(=O)CC2OC(=O)c3ccccc32)cc1S(=O)(=O)N1CCOCC1 (stereo not given)	inactive
Cc1[nH]c2ccccc2c1C(=O)COC(=O)c1cccc(S(=O)(=O)N2CCCCC2)c1	inactive
O=C(O)c1ccc(-c2ccc(/C=C3\NC(=O)N(Cc4ccc(Cl)cc4)C3=O)o2)cc1	inactive
C[C@H](CO)N1C[C@H](C)[C@@H](CN(C)C(=O)Nc2ccccc2)Oc2ccc(NC(=O)Cn3cnnn3)cc2C1=O	inactive
CC(=O)NS(=O)(=O)c1ccc(NC(=O)c2cccc(OCc3c(C)noc3C)c2)cc1	inactive
CCC(C)C1NC(=O)C2CCCN2C(=O)C(CC(C)C)OC(=O)CCNC(=O)C(C)N(C)C(=O)C(C(C)C)N(C)C1=O (stereo not given)	3.69 µM (active)
COc1ccc(C2=Nc3ccccc3C2(O)CCN2C(=O)c3ccccc3C2=O)cc1 (stereo not given)	inactive
CCn1nc(C)c(CNC(=O)C2CCC(=O)N(CCc3ccc(OC)cc3)C2)c1C (stereo not given)	inactive
COc1ccc2[nH]cc(S(=O)(=O)c3ccc(C(C)C)cc3)c(=O)c2c1	inactive
O=C(O)CNS(=O)(=O)c1ccc2c(c1)Cc1cc(S(=O)(=O)NCC(=O)O)ccc1-2	inactive
COc1ccc2cc(CCNC(=O)c3ccc4c(c3)OCO4)c(=O)[nH]c2c1	inactive
CCNC(=S)NNC(=O)c1ccncc1	inactive
O=C(O)C(Nc1nc(C(F)(F)F)nc2ccccc12)c1ccccc1 (stereo not given)	inactive
CS/C(=C\[N+](=O)[O-])Nc1ccccc1	inactive
CC(C)OC(=O)Nc1ccc(-c2ccc(NC(=O)OC(C)C)cc2Cl)c(Cl)c1	inactive
CCC(C)C(NC(=O)c1ccccc1)C(=O)Nc1ccc(S(=O)(=O)Nc2cc(C)nc(C)n2)cc1 (stereo not given)	inactive
